Results as given in PubChem BioAssay AID624086 (Broad Institute, 2012).

Assay: TCF/LEF luciferase signal increase in HEK293T – cell-based, firefly luciferase, dry powder, orthogonal assay for GSK3b inhibitor project, dose response (AID 624086)
Settings: HEK293T TCF/LEF firefly luciferase reporter, 24 h; series mostly up to 26 µM; activity change, negative = inhibition: at the top concentration;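 active = fitted half-maximal effect concentration at or below the top concentration tested; inactive = the rest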

Activity change, negative = inhibition, inactive:
COc1ccc(-c2nn(-c3ccccc3)cc2/C=N/O)cc1OC -1.01%
CC(C)COc1ccc(-c2nn(-c3ccccc3)cc2/C=N/O)cc1 0%
Cc1[nH]nc2c1C(c1ccn[nH]1)C1=C(CC(C)(C)CC1=O)N2 (stereo unspecified) 0.588%
CC1(C)CC(=O)/C(=C\c2ccccc2C(F)(F)F)C(=Nc2cc(C(F)(F)F)[nH]n2)C1 6.12%
COc1ccccc1/C=C1\C(=O)CC(C)(C)CC1=Nc1cc(C(F)(F)F)[nH]n1 0%
CC1(C)CC(=O)/C(=C\c2cccc(F)c2C(F)(F)F)C(=Nc2cc(C(F)(F)F)[nH]n2)C1 3.06%
CNC(=O)c1cn(-c2ccccc2)nc1-c1ccc(OC)cc1 5.1%
Cc1[nH]nc2c1C(c1ccc(C(F)(F)F)cc1)C1=C(CC(C)(C)CC1=O)N2 (stereo unspecified) -0.0415%
Cc1[nH]nc2c1C(c1ccc(F)cc1)C1=C(CC(C)(C)CC1=O)N2 (stereo unspecified) 0%
COc1ccccc1[C@@H]1C2=C(CC(C)(C)CC2=O)Nc2n[nH]c(C)c21 -0.562%
Cc1[nH]nc2nc3c(cc12)C(=O)CC(C)(C)C3 -0.107%
Cc1ccccc1C1C2=C(CC(C)(C)CC2=O)Nc2n[nH]c(C)c21 (stereo unspecified) -2.29%
Cc1[nH]nc2c1C(C)(c1ccccc1)C1=C(CC(C)(C)CC1=O)N2 (stereo unspecified) -14.4%
COc1ccc(-c2nn(-c3ccccc3)cc2CO)cc1 1.06%
COc1ccc(-c2nn(-c3ccccc3)cc2C(=O)O)cc1 -0.717%
Cc1[nH]nc2c1C(C1CC1)C1=C(CC(C)(C)CC1=O)N2 (stereo unspecified) -0.118%
CN(C)Cc1cn(-c2ccccc2)nc1-c1ccccc1 3.06%
COc1ccccc1C1C2=C(CC(C)(C)CC2=O)Nc2n[nH]c(-c3ccccc3)c21 (stereo unspecified) 0.194%
COc1cccc(-c2nn(-c3ccccc3)cc2/C=N/O)c1 0.588%
COc1ccccc1C1C2=C(CC(C)(C)CC2=O)Nc2n[nH]c(C(C)C)c21 (stereo unspecified) -0.468%
Cc1[nH]nc2c1[C@H](c1cccs1)C1=C(CC(C)(C)CC1=O)N2 0%
Cc1[nH]nc2c1C(c1ccsc1)C1=C(CC(C)(C)CC1=O)N2 (stereo unspecified) 0%
Cc1[nH]nc2c1C(c1ccc(Cl)s1)C1=C(CC(C)(C)CC1=O)N2 (stereo unspecified) 0%
COc1ccccc1C1C2=C(CC(C)(C)CC2=O)Nc2onc(C)c21 (stereo unspecified) -0.313%
CC1(C)CC(=O)C2=C(C1)Nc1n[nH]c(C(F)(F)F)c1C2c1cc(F)ccc1OC(F)(F)F (stereo unspecified) 3.06%
COc1ccccc1C1C2=C(CCC(C)(C)C2=O)Nc2n[nH]c(C)c21 (stereo unspecified) -0.321%
COc1ccccc1[C@H]1C2=C(CC(C)(C)CC2=O)Nc2n[nH]c(C(F)(F)F)c21 -2.25%
COc1ccccc1C1C2=C(CC(C)(C)CC2=O)Nc2ccccc21 (stereo unspecified) 0.0477%
O/N=C/c1cn(-c2ccccc2)nc1-c1ccccc1 0%
Cc1[nH]nc2c1C(C)C1=C(CC(C)(C)CC1=O)N2 (stereo unspecified) -0.0284%
Cc1[nH]nc2c1C(c1ccc(F)cc1Cl)C1=C(CC(C)(C)CC1=O)N2 (stereo unspecified) 0.588%
